PubChem BioAssay (NCI)
The panel holds about 83,000 compounds, 20% with a hit somewhere; the sample as a whole holds those more often.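 The endpoint reported here, percent growth, reads 100 for growth as untreated, 0 for no net growth and -100 for all cells dead.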 Activity calls are given as the source filed them. How the source made its calls: active means growth percent below 10; inactive means the rest.

System: CCRF-CEM leukemia
Assay: NCI-60 one-dose screen, 48 h (100 = growth as untreated, 0 = no growth, -100 = all killed)
Details: 10 µM unless noted

| SMILES | growth |
| --- | --- |
| Brc1ccc(-c2n(Cc3ccc4ccccc4c3)c(-c3ccccc3)c(-c3ccccc3)[n+]2Cc2ccc3ccccc3c2)cc1 | -10.5% (active) |
| O=C1CCCc2cc(OCC(=O)N3CCCCC3)ccc2N1 | 98.4% (inactive) |
| COc1cc2c3c(n(CCCN4CCC[C@@H]4CO)c(=O)c2cc1OC)-c1cc2c(cc1C3=O)OCO2 | 6.04% (active) |
| CC(=O)c1c(N)c(C#N)cn1-c1ccc(Cl)cc1Cl | 99.3% (inactive) |
| Cc1ccc(C2CC(c3ccc(S(=O)(=O)NCCNc4nc(Nc5ccc(F)cc5)nc(N(C)C)n4)cc3)=Nc3c(N)nc(N)nc3N2)cc1 (stereo not drawn) | 18.4% (inactive) |
| Cc1ccc(C(=O)C(c2c[nH]c3ccccc23)c2c[nH]c3ccccc23)cc1 | 5.91% (active) |
| COc1cc(-c2nc3ccc(C)cc3[nH]2)ccc1OCc1nnc(-c2ccc(Br)cc2)o1 | 26.4% (inactive) |
| Nc1nnc(-c2c[nH]c3ccc(Br)cc23)c(-c2c[nH]c3ncc(Br)cc23)n1 | 13.4% (inactive) |
| Cc1ccc(-c2nc(C#N)c(S(=O)(=O)N3CCN(S(=O)(=O)c4ccc(Cl)cc4)CC3)o2)cc1 | 13.1% (inactive) |
| CCOC(=O)C1=C(N)N(c2ccccc2)C2=C(C(=O)CC(C)(C)C2)C1c1ccccc1Cl (stereo not drawn) | 48.4% (inactive) |
| Cc1ccc(C(=O)NN2C(=O)/C(=C/C=C/c3ccc([N+](=O)[O-])o3)SC2=S)cc1 | 4.08% (active) |
| CCCS(=O)(=O)N1CCCC(C(=O)Nc2nc3ccc(NC(=O)c4ccc(F)c(OC)c4F)cc3s2)C1 (stereo not drawn) | 14.9% (inactive) |
| O=C1CC(Sc2n[nH]c(-c3ccncc3)n2)C(=O)N1c1ccc(Br)cc1 (stereo not drawn) | 88.9% (inactive) |
